# From the supplement of paper PMC7156485
# Key:
# Details in all cases: concentration: 10 µM; 24 h
# HCC1569 [1] = assay: cell number relative to DMSO (% of DMSO); higher = more cells (less growth inhibition / toxicity)
# How it was run: (§1)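 After 24 h at 37 °C with compounds at 10 µM, in triplicate, HCC1569 and TDF cells were fixed with 3.7% formaldehyde. Immunostaining used a rabbit anti-H1.0 antibody and an AlexaFluor 647 secondary, with DAPI, and six fields per well were imaged at ×10. H1.0 nuclear intensity or cell number is presented as percent of the plate control, from the median of replicates, with HCC1569 values smoothed for positional effects.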
# TDF [2] = assay: as above
# How it was run: as §1
# TDF [3] = assay: H1.0 immunofluorescence intensity relative to DMSO (% of DMSO); higher = stronger H1.0 induction, active = 120 or more
# How it was run: as §1
# HCC1569 [4] = assay: H1.0 immunofluorescence intensity relative to DMSO (% of DMSO); higher = stronger H1.0 induction, active = 140 or more
# How it was run: as §1
# 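Throughout, for H1.0 immunofluorescence intensity relative to DMSO: TDF is a line of transformed human dermal fibroblasts of mesenchymal origin.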
# 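Throughout, for cell number relative to DMSO: TDF denotes transformed human dermal fibroblasts of mesenchymal origin.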
structure (smiles),measurement,setting,value
Cl.Cl.Fc1ccc(C(OCCN2CCN(CCCc3ccccc3)CC2)c2ccc(F)cc2)cc1,cell number,HCC1569 [1],81
same,cell number,TDF [2],69.8
same,H1.0 immunofluorescence intensity,TDF [3],96.7 (inactive)
same,H1.0 immunofluorescence intensity,HCC1569 [4],124 (inactive)
CCCCCCCCC(=O)NCc1ccc(O)c(OC)c1 [N-Vanillylnonanamide],cell number,HCC1569 [1],76.7
same,cell number,TDF [2],81.3
same,H1.0 immunofluorescence intensity,TDF [3],107 (inactive)
same,H1.0 immunofluorescence intensity,HCC1569 [4],160 (active)
O=C(O)C1CCN1 [L-azetidine-2-carboxylic acid],cell number,HCC1569 [1],100
same,cell number,TDF [2],103
same,H1.0 immunofluorescence intensity,TDF [3],92.3 (inactive)
same,H1.0 immunofluorescence intensity,HCC1569 [4],92 (inactive)
C[N+](C)(C)CCCCCCCCCC[N+](C)(C)C.[Br-].[Br-] [Decamethonium dibromide],cell number,HCC1569 [1],101
same,cell number,TDF [2],100
same,H1.0 immunofluorescence intensity,TDF [3],91.7 (inactive)
same,H1.0 immunofluorescence intensity,HCC1569 [4],88.8 (inactive)
"O=C(O)C=CC(=O)O.O=[N+]([O-])c1ccc2nc(N3CCNCC3)ccc2c1 [Quipazine, 6-nitro-, maleate]",cell number,HCC1569 [1],96.6
same,cell number,TDF [2],95.5
same,H1.0 immunofluorescence intensity,TDF [3],95.2 (inactive)
same,H1.0 immunofluorescence intensity,HCC1569 [4],107 (inactive)
c1cncc(C2CCCCN2)c1 (racemic),cell number,HCC1569 [1],102
same,cell number,TDF [2],110
same,H1.0 immunofluorescence intensity,TDF [3],96 (inactive)
same,H1.0 immunofluorescence intensity,HCC1569 [4],84.1 (inactive)
CC(C)(C)c1o[nH]c(=O)c1CC(N)C(=O)O (stereo not drawn),cell number,HCC1569 [1],98.3
same,cell number,TDF [2],104
same,H1.0 immunofluorescence intensity,TDF [3],90 (inactive)
same,H1.0 immunofluorescence intensity,HCC1569 [4],95 (inactive)
Cl.NCCc1ccc(S(=O)(=O)F)cc1 [4-(2-Aminoethyl)benzenesulfonyl fluoride hydrochloride],cell number,HCC1569 [1],100
same,cell number,TDF [2],107
same,H1.0 immunofluorescence intensity,TDF [3],93.2 (inactive)
same,H1.0 immunofluorescence intensity,HCC1569 [4],88.6 (inactive)
OCC1CCCN2CCCCC12 (stereo not drawn) [Lupinine],cell number,HCC1569 [1],109
same,cell number,TDF [2],104
same,H1.0 immunofluorescence intensity,TDF [3],96.3 (inactive)
same,H1.0 immunofluorescence intensity,HCC1569 [4],84.3 (inactive)
"CCCN1CCOC2c3cc(O)ccc3OCC21.Cl (stereo not drawn) [S(+)-PD 128,907 hydrochloride]",cell number,HCC1569 [1],103
same,cell number,TDF [2],104
same,H1.0 immunofluorescence intensity,TDF [3],93.3 (inactive)
same,H1.0 immunofluorescence intensity,HCC1569 [4],100 (inactive)
CNCCc1c[nH]c2ccc(O)cc12.O=C(O)C(=O)O [N-omega-Methyl-5-hydroxytryptamine oxalate salt],cell number,HCC1569 [1],101
same,cell number,TDF [2],103
same,H1.0 immunofluorescence intensity,TDF [3],91 (inactive)
same,H1.0 immunofluorescence intensity,HCC1569 [4],96.1 (inactive)
CC(C)(C)c1cc(C=C(C#N)C#N)cc(Br)c1O,cell number,HCC1569 [1],99.2
same,cell number,TDF [2],99.1
same,H1.0 immunofluorescence intensity,TDF [3],110 (inactive)
same,H1.0 immunofluorescence intensity,HCC1569 [4],99.8 (inactive)
CCCN1CCCC(c2cccc(C#N)c2)C1.Cl (stereo not drawn) [S(-)-DS 121 hydrochloride],cell number,HCC1569 [1],100
same,cell number,TDF [2],96.1
same,H1.0 immunofluorescence intensity,TDF [3],92.4 (inactive)
same,H1.0 immunofluorescence intensity,HCC1569 [4],84.5 (inactive)
Cl.OCc1cnc[nH]1 [4-Imidazolemethanol hydrochloride],cell number,HCC1569 [1],99.6
same,cell number,TDF [2],102
same,H1.0 immunofluorescence intensity,TDF [3],93.3 (inactive)
same,H1.0 immunofluorescence intensity,HCC1569 [4],94.1 (inactive)
O=P1(NCCCl)OCCCN1CCCl (stereo not drawn) [Ifosfamide],cell number,HCC1569 [1],103
same,cell number,TDF [2],105
same,H1.0 immunofluorescence intensity,TDF [3],97.2 (inactive)
same,H1.0 immunofluorescence intensity,HCC1569 [4],112 (inactive)
CN1C(=O)CCS(=O)(=O)C1c1ccc(Cl)cc1 (stereo not drawn) [Chlormezanone],cell number,HCC1569 [1],101
same,cell number,TDF [2],108
same,H1.0 immunofluorescence intensity,TDF [3],85.9 (inactive)
same,H1.0 immunofluorescence intensity,HCC1569 [4],95.3 (inactive)
Clc1ccc(C2CC3CCC2N3)cn1 (racemic),cell number,HCC1569 [1],102
same,cell number,TDF [2],96.3
same,H1.0 immunofluorescence intensity,TDF [3],90.6 (inactive)
same,H1.0 immunofluorescence intensity,HCC1569 [4],81.4 (inactive)
CCCC(=O)OCC[N+](C)(C)C [Butyrylcholine],cell number,HCC1569 [1],101
same,cell number,TDF [2],104
same,H1.0 immunofluorescence intensity,TDF [3],92.9 (inactive)
same,H1.0 immunofluorescence intensity,HCC1569 [4],111 (inactive)
CCCCCC=CCC=CCC=CCC=CCCCC(=O)NCC(=O)O [N-arachidonylglycine],cell number,HCC1569 [1],101
same,cell number,TDF [2],99.4
same,H1.0 immunofluorescence intensity,TDF [3],98.2 (inactive)
same,H1.0 immunofluorescence intensity,HCC1569 [4],99.6 (inactive)
C=C1C(C)C2C(Cc3ccccc3)NC(=O)C23C(OC(C)=O)C=CC(C)(O)C(=O)C(C)CC=CC3C1O (stereo not drawn) [Cytochalasin D],cell number,HCC1569 [1],69.1
same,cell number,TDF [2],45.1
same,H1.0 immunofluorescence intensity,TDF [3],212 (active)
same,H1.0 immunofluorescence intensity,HCC1569 [4],204 (active)
"Nc1ncnc2c1ncn2C1OC(COP(=O)(O)CP(=O)(O)OP(=O)([O-])[O-])C(O)C1O.[Li+].[Li+] (stereo not drawn) [alpha,beta-Methylene adenosine 5'-triphosphate dilithium]",cell number,HCC1569 [1],102
same,cell number,TDF [2],109
same,H1.0 immunofluorescence intensity,TDF [3],87.9 (inactive)
same,H1.0 immunofluorescence intensity,HCC1569 [4],96.4 (inactive)
CCC1(C2OC(C3OC(O)(CO)C(C)CC3C)CC2C)CCC(C2(C)CCC3(CC(O)C(C)C(C(C)C(OC)C(C)C(=O)[O-])O3)O2)O1.[Na+] (stereo not drawn) [Monensin],cell number,HCC1569 [1],90.4
same,cell number,TDF [2],74.5
same,H1.0 immunofluorescence intensity,TDF [3],120 (active)
same,H1.0 immunofluorescence intensity,HCC1569 [4],186 (active)
